The list is not random: actives were taken first. Their share in the collection is about 5.4%.
CSC inhib = blocks cancer stem cells; cancer stem cell-like cells viability, luminescence; inhibition, % at 7.5 µM; 1.1% of 300,000 active; AID 2717; in the data active means inhibition above about 75%; inconclusive means no clear call, values can overlap the other calls; tested in HMLE shEcad cells
PP1 counter = blocks human PP1-alpha phosphatase, a PP5 counter-screen | purified PP1alpha, OMFP fluorescence | 0.9% of 320,000 active | inhibition, % at 6.7 µM | P62136 | AID 2235;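 active means inhibition above the mean inhibition of all tested compounds plus 3 SD, computed separately for each screening campaign, cut at about 15% in these data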
Target sequence (P62136 whole entry, looked up): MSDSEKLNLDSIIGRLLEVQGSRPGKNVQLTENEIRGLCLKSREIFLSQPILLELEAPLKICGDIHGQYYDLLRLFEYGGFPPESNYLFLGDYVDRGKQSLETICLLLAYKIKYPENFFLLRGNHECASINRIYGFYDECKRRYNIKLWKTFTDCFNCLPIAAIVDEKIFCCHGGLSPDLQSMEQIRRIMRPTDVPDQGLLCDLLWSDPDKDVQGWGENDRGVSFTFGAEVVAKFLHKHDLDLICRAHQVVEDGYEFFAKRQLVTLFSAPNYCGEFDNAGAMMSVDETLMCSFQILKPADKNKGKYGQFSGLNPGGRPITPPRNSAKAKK
ALR H2O2 inh = blocks human ALR sulfhydryl oxidase activity | AID 485317 | inhibition, % (no concentration beside the values) | purified ALR, DTT oxidation, H2O2 HRP-luminol luminescence | 3.8% of 290,000 active | P55789;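 active means mean replicate inhibition above about 79%, with every replicate also reaching it, limit read from the data; inconclusive means only one of the two criteria met; inactive means mean below limit and not every replicate reaching it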
Target sequence (P55789 whole entry, looked up): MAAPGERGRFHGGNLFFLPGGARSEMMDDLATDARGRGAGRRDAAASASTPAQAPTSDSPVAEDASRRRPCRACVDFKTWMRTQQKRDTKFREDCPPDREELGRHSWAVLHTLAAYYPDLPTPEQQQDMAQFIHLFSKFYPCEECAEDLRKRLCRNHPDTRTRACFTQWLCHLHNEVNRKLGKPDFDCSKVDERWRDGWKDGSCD
PP5 inh = blocks human protein phosphatase 5 activity; P53041; purified PP5c, OMFP substrate fluorescence; inhibition, % at 6.7 µM; 0.18% of 320,000 active; AID 1987;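 active means inhibition above the campaign's mean inhibition across all tested compounds plus 3 SD, cut at about 9.5% in these data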;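 further: 0% = DMSO only and 100% = 100 µM cantharidin control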
Calb FLC = affects C. albicans growth with fluconazole; C. albicans CaCi-2 (fluconazole-resistant clinical isolate) + fluconazole, Alamar Blue growth, 48 h; growth inhibition, % (no concentration beside the values); 0.57% of 300,000 active;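 active means growth inhibition above about 58% in most replicates, limit read from the data, passing the limit was not always enough; inconclusive means exactly half the replicates above a set limit; inactive means most replicates below a set limit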;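 further: all wells also contain fluconazole at 8 µg/ml as a sub-toxic cotreatment; 0% = median of DMSO wells and 100% = median of geldanamycin control wells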
The depositor's hits bear a star; ? = inconclusive; · = no result given.

SMILES | CSC inhib | PP1 counter | ALR H2O2 inh | PP5 inh | Calb FLC
O=C(CN1CCN(S(=O)(=O)c2ccc(Br)cc2)CC1)c1ccc(O)c(O)c1 | 67.0 | 10.5 | 96.3* | 1.5 | 4.6
O=C(NCc1ccco1)c1ccc(Br)c(S(=O)(=O)N2CCCCC2)c1 | -4.7 | -4.1 | -0.4 | 1.8 | 4.6
CCOC(=O)C(C)/C(C)=N/NC(N)=S (stereo not drawn) | -12.1 | 0.3 | 95.9* | 0.1 | -14.4
CC(C)OCCCn1c(=O)c2ccccc2n2c(CCC(=O)N3CCN(c4ccccn4)CC3)nnc12 | 3.9 | -4.2 | -2.5 | 0.9 | -32.4
CN(C)c1ccc(/C=N/NC(=O)c2sccc2-n2cccc2)cc1 | 1.6 | 0.5 | 98.8* | -0.8 | -14.5
CCCCN(C)S(=O)(=O)c1ccc(C(=O)N(CCN(C)C)c2nc3ccc(C)cc3s2)cc1 | -8.8 | -3.7 | -7.0 | -0.5 | -12.3
CCOC(=O)c1ccc(NC(=O)CSc2nccn2C)cc1 | -11.7 | -1.5 | 98.8* | 2.6 | 6.7
CCOC(=O)C1=C(c2ccccc2)NC(=O)NC1c1cc(Cl)c(O)c(OC)c1 (stereo not drawn) | 3.7 | 0.3 | 28.0 | -2.1 | 0.2
CSc1ccc(NC(=O)NCCN2CCc3ccccc3C2)cc1 | 7.0 | -2.0 | 97.8* | -0.7 | -19.5
CCc1noc(C)c1C(=O)Nc1ccccc1N1CCOCC1 | 2.5 | -7.2 | -7.7 | 1.1 | 13.1
Cc1ccc(C(=O)N/C(=C/c2ccc(-c3ccc([N+](=O)[O-])cc3)o2)C(=O)NCCCN(C)C)cc1 | 9.7 | -1.4 | -6.9 | -0.9 | 7.9
CCOCCCNC(=O)CCCn1nc(C)n2c(cc3sccc32)c1=O | -0.7 | -6.2 | · | 2.9 | 0.9
CC(=O)NC1C(=O)N=C(SCC(=O)Nc2sc3c(c2C#N)CCCCCC3)NC1=O (stereo not drawn) | -24.8 | 5.9 | 98.9* | -1.6 | -9.5
COC(=O)CSCc1nc2ccccc2[nH]c1=O | -0.2 | -1.8 | 99.3* | 0.7 | 1.7
CC1CCCCC12NC(=O)N(CC(=O)NCCc1ccc(S(N)(=O)=O)cc1)C2=O (stereo not drawn) | -25.1 | 8.0 | -2.3 | -0.8 | ·
O=C(CCNC(=O)c1ccccc1)NCC1CCCCC1 | 4.3 | -4.4 | -6.6 | -0.2 | -8.3
Cc1c(CCOC(=O)c2ccccc2)sc[n+]1CC(=O)c1ccc(Br)cc1 | · | 12.1 | · | 1.5 | 2.7
CCC(C)(C)NC(=O)CSc1nc(Cc2ccccc2)nc2ccccc12 | 6.6 | · | 53.3 | · | -28.2
O=[N+]([O-])c1cc(C(F)(F)F)ccc1NCCNC(=S)Nc1ccc(Cl)cc1 | 105.8* | 9.3 | 0.2 | 7.0 | -15.2
CCOC(=O)c1ccc(Nc2nc(C)cc(C)n2)cc1 | 20.6 | · | -2.3 | · | 4.3
CC(C)CCN1C(=O)c2ccc(C(=O)Nc3ccc(Br)cc3C(=O)O)cc2C1=O | 12.4 | 1.7 | 59.7 | 1.2 | 82.4*
O=C(/C=C/c1ccc2c(c1)OCCO2)c1ccccc1 | 13.1 | -1.9 | · | 0.9 | 2.9
N#C/C(=C(/O)CCl)c1nc2ccccc2[nH]1 | 79.0* | -1.8 | 28.8 | -1.1 | 51.6
CCOC(=O)/C(=N\Nc1cccc(C(F)(F)F)c1)N(CCOC)CCOC | 0.9 | -2.4 | 97.2* | -0.9 | -6.8
CCC(C)N1CCN(C(=O)C2CCN(S(=O)(=O)c3c(C)noc3/C=C/c3ccco3)CC2)CC1 (stereo not drawn) | 18.2 | -6.5 | 0.4 | -2.1 | -3.6
SMILES | CSC inhib | PP1 counter | ALR H2O2 inh | PP5 inh | Calb FLC
O=C(CSc1nc(O)cc(=O)[nH]1)Nc1ccc2c(c1)CCC2 | -18.0 | 9.3 | 98.8* | 1.6 | -3.6
COc1ccc(Nc2nc(N)c([N+](=O)[O-])c(NCCO)n2)cc1 | -10.3 | -2.1 | -4.4 | 3.8 | -7.5
COC(=O)c1[nH]c2ccc(Cl)cc2c1NC(=O)Oc1ccccc1 | 4.1 | -1.4 | 99.5* | 1.8 | -10.8
COc1ccc(N2CCN(CC(=O)NCc3ccccc3)CC2)cc1 | -4.7 | -3.9 | 69.5 | -2.7 | 4.4
O=c1cc(CO)oc(C(Nc2ccccn2)c2ccccc2F)c1O (stereo not drawn) | -2.8 | -2.3 | 97.0* | 1.9 | -16.7
CN(CC(=O)Nc1ccc(F)c(F)c1F)C(=O)C1CC(=O)N(c2ccc3c(c2)OCCO3)C1 (stereo not drawn) | -9.3 | -2.4 | -3.4 | 1.0 | -0.6
O=C(/C=C/c1ccc(NC(=O)c2ccccc2-c2ccccc2C(=O)O)cc1)c1ccccc1 | 14.4 | 17.2* | 98.4* | 0.5 | 98.2*
O=C(CCl)N(Cc1cc(=O)[nH]c2ccccc12)c1ccccc1 | 45.0 | 0.9 | 95.5* | -0.1 | 23.0
COCC(=O)Nc1sc2c(c1C(=O)OC)C(C(=O)OC)CC2 (stereo not drawn) | -0.5 | 1.1 | -4.2 | -1.0 | -3.3
O=C(O)c1ccccc1/C=N/n1c(C2CCCCC2)n[nH]c1=S | -12.5 | -0.7 | 97.7* | -1.8 | -0.7
CC1CN(S(=O)(=O)c2cccc(-c3csc(-c4ccccc4)n3)c2)CC(C)O1 (stereo not drawn) | -2.0 | -2.9 | 98.1* | 1.2 | 19.6
O=[N+]([O-])c1ccc(C[n+]2cccc3c4ccccc4ccc32)cc1 | -16.3 | -1.6 | -26.0 | -3.4 | -13.6
CCOC(=O)N1CCN(C(=O)CCN2C(=O)COc3ccc(C)cc32)CC1 | 3.4 | -1.5 | -2.0 | -0.3 | 3.9
O=c1cc(CO)oc(C(Nc2ccccn2)c2cccc(F)c2)c1O (stereo not drawn) | 0.9 | 0.4 | 97.5* | -1.5 | -19.4
CCCCC(=O)Nc1ccc(C(=O)NCCc2ccc(S(N)(=O)=O)cc2)cc1 | -11.8 | -0.9 | -6.2 | 3.2 | 0.2
O=C(CN1C(=O)c2ccccc2S1(=O)=O)Nc1ccccc1C(=O)NCc1ccco1 | -14.7 | -0.4 | 3.5 | -0.9 | 1.9
Cc1ccc2nsnc2c1NC(=O)c1cccc([N+](=O)[O-])c1 | · | -2.0 | -1.8 | 3.2 | 11.0
CCOc1c(Br)cc(CNc2ccc(N3CCN(C(C)=O)CC3)cc2)cc1OC | -1.0 | -1.1 | 98.2* | 2.9 | -1.6
COc1ccc(-c2nc(CSCC(=O)N3CCc4ccccc43)c(C)o2)cc1OC | 8.5 | 2.2 | 99.4* | -2.8 | -0.7
COc1cccc(C(=O)Nc2cccc(NC(=O)c3ccccc3Cl)c2)c1 | -1.6 | 4.1 | 1.4 | 2.4 | 10.3
CC(=O)Nc1ccc(S[C@@H](CCN2CC[C@H](O)CCC2=O)c2ccccc2)cc1 | -10.2 | -0.5 | 98.7* | 2.9 | ·
CCCCCCSc1cccc(-c2nc3ccc(C)cn3c2NCc2ccccc2)c1 | 80.2* | 13.4 | · | 4.5 | -9.5
CC(=O)Oc1ccc2c(=O)c(-c3nc4ccccc4s3)coc2c1 | 84.3* | 3.0 | · | 2.0 | 89.5*
CSc1c(SCc2ccccc2)cnn(-c2ccccc2)c1=O | 79.1* | 3.7 | -3.2 | 4.2 | 0.9
COc1ccc(-c2noc(CN(C)S(=O)(=O)c3ccccc3)n2)cc1OC | -5.0 | -7.5 | 96.6* | -8.0 | 9.5

From PubChem BioAssay
